Assay [1] can be described thus: inhibitors of CD8+ T cell-vesicle binding, pilot screen, LFA-1/ICAM-1 modulator project, MLPCN validation set, flow cytometry (AID 2523;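 active = response below a set limit, under 55% cells CD8-positive and vesicle-bound, and CD8 cells' 90th-percentile brightness under 279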;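 for vesicle binding response: mean PE anti-B7-1 fluorescence of CD8+ cells relative to row control; 100% = QL9-loaded vesicles with DMSO vehicle in the same plate row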). The note with it: 2C mouse CD8+ T cells, at 7 µM, stronger effect = lower value; double positive events: measured here: CD8+/vesicle+ event percentage. In general terms: In flow cytometry, cells or beads pass a laser one at a time.
For assay [2], the target named is Integrin beta-1 (Homo sapiens) + Integrin alpha-4 (Homo sapiens) (UniProt P13612+P05556). The assay is described as follows: inhibition of HUTS-21 binding to VLA-4, pilot screen, VLA-4 allosteric modulator project, U937 cells, HUTS-21 mAb, flow cytometry, validation set (AID 2674;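 active = inhibition above 50%, about 3 SD of the validation set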;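 note: antibody binding induced by the VLA-4 ligand LDV present at three times its Kd; 0% = LDV ligand with antibody and no compound and 100% = antibody without LDV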). To be noted: HUTS-21 LIBS mAb binding, at 6.7 µM, stronger effect = higher value, binding induced by LDV ligand.
Chain of Integrin beta-1 (Homo sapiens) + Integrin alpha-4 (Homo sapiens) (P05556 whole entry, looked up): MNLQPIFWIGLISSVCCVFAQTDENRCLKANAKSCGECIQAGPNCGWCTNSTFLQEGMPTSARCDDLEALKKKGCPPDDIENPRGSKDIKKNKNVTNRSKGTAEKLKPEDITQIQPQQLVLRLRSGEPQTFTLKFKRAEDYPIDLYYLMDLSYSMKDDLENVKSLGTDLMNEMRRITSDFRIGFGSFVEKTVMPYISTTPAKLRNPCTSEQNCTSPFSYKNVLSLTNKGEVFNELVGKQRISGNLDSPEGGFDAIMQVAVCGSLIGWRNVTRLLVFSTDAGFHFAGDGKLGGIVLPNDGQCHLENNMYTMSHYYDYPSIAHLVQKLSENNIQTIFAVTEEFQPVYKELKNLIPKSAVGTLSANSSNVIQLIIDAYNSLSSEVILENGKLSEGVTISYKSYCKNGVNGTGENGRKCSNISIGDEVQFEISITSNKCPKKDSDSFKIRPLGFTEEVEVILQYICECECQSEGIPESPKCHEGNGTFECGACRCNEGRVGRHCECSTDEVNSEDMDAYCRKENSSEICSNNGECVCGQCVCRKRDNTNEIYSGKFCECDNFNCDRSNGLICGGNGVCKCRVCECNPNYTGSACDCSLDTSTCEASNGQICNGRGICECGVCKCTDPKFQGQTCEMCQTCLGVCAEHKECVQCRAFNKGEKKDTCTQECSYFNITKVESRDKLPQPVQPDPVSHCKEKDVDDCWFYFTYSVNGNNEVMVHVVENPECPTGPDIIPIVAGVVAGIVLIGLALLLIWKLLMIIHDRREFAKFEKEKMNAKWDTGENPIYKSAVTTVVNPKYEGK
Chain of Integrin beta-1 (Homo sapiens) + Integrin alpha-4 (Homo sapiens) (P13612 whole entry, looked up): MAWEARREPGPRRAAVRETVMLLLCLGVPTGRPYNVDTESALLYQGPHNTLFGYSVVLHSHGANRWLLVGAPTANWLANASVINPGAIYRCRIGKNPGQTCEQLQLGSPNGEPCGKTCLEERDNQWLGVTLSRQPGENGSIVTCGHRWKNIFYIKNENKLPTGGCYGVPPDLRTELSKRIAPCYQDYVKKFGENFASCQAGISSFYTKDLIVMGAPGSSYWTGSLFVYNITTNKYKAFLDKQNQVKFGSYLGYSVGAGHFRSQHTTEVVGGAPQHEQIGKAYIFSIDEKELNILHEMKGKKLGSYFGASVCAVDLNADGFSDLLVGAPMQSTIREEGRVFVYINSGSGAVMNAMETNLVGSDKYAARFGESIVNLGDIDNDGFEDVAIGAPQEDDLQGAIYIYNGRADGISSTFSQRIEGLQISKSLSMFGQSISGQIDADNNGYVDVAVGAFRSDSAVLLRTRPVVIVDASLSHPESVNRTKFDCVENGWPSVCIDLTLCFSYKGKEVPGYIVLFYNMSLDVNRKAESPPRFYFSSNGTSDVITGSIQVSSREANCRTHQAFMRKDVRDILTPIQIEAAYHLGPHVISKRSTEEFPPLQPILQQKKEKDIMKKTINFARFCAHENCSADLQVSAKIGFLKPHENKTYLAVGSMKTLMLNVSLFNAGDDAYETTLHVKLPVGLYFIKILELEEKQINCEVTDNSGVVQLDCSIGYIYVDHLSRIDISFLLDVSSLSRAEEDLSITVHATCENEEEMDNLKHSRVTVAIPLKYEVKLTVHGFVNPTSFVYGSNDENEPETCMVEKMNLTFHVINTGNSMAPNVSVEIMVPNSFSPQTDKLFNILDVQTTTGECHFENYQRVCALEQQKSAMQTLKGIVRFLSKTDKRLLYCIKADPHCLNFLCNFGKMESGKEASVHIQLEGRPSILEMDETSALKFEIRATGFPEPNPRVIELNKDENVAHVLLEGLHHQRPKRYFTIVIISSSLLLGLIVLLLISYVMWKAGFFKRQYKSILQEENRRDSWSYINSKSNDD

A short description of assay [3]: superoxide lowering in aged yeast cells, pilot screen, validation compound set (AID 2706;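 active = superoxide response below 65% of plate, a cut near 3 SD across the whole screen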;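 note: yeast exposed to compound for one week at 30 degrees C before staining; 100% = mean of all compound wells on the same plate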). To be noted: S. cerevisiae aging, superoxide DHE fluorescence; at 10 µM, stronger effect = lower value.
The target in assay [4] is Beta-adrenergic receptor kinase 1 (Homo sapiens) (UniProt P25098). The assay is described as follows: GRK2 binders displacing RNA aptamer, biochemical, validation, human GRK2, bead flow cytometry (AID 488806;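 active = aptamer binding inhibition above 30%, about 3 SD of noise from non-fluorescent compounds; inactive = inhibition at or below 30%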). To be noted: bead-bound GRK2, FAM-aptamer displacement, at 10 µM, stronger effect = higher value.
Chain of Beta-adrenergic receptor kinase 1 (Homo sapiens) (P25098 whole entry, looked up): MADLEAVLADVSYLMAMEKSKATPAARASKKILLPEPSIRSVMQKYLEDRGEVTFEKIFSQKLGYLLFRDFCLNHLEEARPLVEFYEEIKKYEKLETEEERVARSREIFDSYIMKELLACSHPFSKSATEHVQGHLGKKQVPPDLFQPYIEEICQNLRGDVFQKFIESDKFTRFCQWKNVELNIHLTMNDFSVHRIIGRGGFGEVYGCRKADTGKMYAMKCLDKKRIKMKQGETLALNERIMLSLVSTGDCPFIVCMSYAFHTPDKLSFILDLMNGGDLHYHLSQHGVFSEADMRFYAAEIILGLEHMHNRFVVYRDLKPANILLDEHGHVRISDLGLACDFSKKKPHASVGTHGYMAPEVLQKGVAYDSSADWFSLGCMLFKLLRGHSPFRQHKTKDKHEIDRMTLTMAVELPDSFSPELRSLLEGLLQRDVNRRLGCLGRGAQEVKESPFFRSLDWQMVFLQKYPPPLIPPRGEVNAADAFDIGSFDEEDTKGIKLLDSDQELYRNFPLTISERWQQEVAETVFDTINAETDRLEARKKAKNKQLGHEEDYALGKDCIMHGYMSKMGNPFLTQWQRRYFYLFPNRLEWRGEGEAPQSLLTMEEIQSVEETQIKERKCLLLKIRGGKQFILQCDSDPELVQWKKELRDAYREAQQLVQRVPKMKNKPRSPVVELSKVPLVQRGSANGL
The target of assay [5] is Beta-2 adrenergic receptor (Homo sapiens) (UniProt P07550). The assay is described as follows: beta2AR agonists driving receptor internalization, pilot screen, cell-based, FAP fluorogen, flow cytometry, validation set (AID 504459;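 active = percent response above 42, roughly 3 SD of non-fluorescent test compounds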;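 note: agonist-driven loss of surface beta2AR via internalization measured by FAP dye flow cytometry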). To be noted: Am2.2-beta2AR cells, FAP surface receptor flow cytometry; at 10 µM; stronger effect = higher value.
Chain of Beta-2 adrenergic receptor (Homo sapiens) (P07550 whole entry, looked up): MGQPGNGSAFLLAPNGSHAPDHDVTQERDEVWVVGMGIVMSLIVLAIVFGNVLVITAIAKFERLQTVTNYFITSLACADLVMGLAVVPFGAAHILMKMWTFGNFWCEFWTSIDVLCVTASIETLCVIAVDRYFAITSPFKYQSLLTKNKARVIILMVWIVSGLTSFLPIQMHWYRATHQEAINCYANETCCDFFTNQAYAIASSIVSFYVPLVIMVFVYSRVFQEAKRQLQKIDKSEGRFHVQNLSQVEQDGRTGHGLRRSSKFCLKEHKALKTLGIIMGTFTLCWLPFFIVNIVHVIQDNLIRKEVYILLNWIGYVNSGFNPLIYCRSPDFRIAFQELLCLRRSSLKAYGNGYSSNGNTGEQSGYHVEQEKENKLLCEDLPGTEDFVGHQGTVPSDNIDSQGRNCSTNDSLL
Assay [6] deals with AP-2 complex subunit beta (Homo sapiens) (UniProt P63010). The assay is described as follows: inhibitors of arrestin peptide binding to AP2, pilot screen, biochemical, validation set, GST-AP2 beads, flow cytometry (AID 504541;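 active = inhibition above 54%, about 3 SD of non-fluorescent compounds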;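 note: AP2 carries R879A mutation and is captured from E. coli lysate; bead-bound FITC arrestin peptide fluorescence measuring arrestin peptide binding to AP2; 0% = DMSO wells and 100% = excess unlabeled arrestin peptide control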). The note with it: FITC arrestin peptide, at 10 µM, stronger effect = higher value, AP2 beta2 appendage fragment, R879A mutant.
Chain of AP-2 complex subunit beta (Homo sapiens) (P63010 whole entry, looked up, the tested form may be a part, one chain of several): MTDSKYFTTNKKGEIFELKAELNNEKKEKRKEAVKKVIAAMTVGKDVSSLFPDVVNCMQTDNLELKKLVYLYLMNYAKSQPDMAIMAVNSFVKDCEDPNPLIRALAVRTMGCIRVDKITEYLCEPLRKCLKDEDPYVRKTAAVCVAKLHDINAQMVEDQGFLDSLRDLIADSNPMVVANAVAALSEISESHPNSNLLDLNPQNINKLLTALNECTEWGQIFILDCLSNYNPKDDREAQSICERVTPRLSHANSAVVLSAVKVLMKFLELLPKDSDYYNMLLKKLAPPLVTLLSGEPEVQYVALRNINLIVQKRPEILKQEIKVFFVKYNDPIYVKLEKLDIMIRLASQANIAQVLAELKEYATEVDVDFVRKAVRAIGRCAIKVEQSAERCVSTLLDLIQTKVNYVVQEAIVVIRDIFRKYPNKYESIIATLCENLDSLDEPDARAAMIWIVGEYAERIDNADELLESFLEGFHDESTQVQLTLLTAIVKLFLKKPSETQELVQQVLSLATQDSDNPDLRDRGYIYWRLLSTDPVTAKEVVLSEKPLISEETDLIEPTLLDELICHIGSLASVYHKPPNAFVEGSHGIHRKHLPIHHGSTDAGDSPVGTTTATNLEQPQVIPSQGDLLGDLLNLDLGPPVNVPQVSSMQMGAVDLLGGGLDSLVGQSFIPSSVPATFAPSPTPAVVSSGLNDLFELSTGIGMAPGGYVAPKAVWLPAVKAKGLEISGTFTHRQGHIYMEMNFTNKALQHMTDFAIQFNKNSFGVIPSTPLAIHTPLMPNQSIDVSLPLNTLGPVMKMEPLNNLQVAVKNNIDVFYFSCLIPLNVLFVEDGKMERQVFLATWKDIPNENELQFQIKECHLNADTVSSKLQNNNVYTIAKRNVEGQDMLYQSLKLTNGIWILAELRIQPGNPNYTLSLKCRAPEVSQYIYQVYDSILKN
A short description of assay [7]: yeast V-ATPase proton transport modulators, S. cerevisiae, pHLuorin, HTS validation (AID 504600; in the data active = response above about 15%;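 note: plate controls were DMSO for no effect and reference compound for full effect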). To be noted: S. cerevisiae pHLuorin cytosolic pH, at 10 µM, stronger effect = higher value.
Assay [8] has as its system anti-desmoglein-3 scFv antibody binding to human DSG3. Briefly: inhibitors of anti-DSG3 scFv binding to DSG3, pilot screen, biochemical, validation compound set, bead-based, flow cytometry (AID 588368;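 active = binding below the plate cutoff, the plate median minus 3 SD, with a reading above zero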;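 note: signal is the median channel fluorescence of bead-bound GFP antibody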). To be noted: Protein G beads, DSG3-Fc, scFv-GFP binding, at 10 µM, stronger effect = lower value.
Assay [9] can be described thus: inhibitors of fungal efflux pumps CDR1, CDR2, MDR1, pilot screen, validation compound set, multiplex, phenotypic (AID 588506;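 active = efflux inhibition above 0.42, the validation set average plus 4 SD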;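 note: Nile Red retained in cells so higher fluorescence means more efflux inhibition; 0 = negative control wells and 1 = enniatin B 25 µM full block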). The note with it: S. cerevisiae pump-expressing triplex, Nile Red efflux flow cytometry; at 10 µM; stronger effect = higher value; the pumps come from Candida albicans.
For assay [10], the target named is ATP-binding cassette sub-family B member 6 (Homo sapiens) (UniProt Q9NP58). Briefly: ABCB6 transporter inhibitors, pilot screen, K562-ABCB6 cells, flow cytometry, validation set (AID 588550;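 active = inhibition above the screen-wide mean plus 3 SD, about 51%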;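 note: 0% = DMSO wells and 100% = benzethonium chloride 70 µM positive control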). The note with it: K562-ABCB6 porphyrin accumulation, 1 h, at 10 µM, stronger effect = higher value.
Chain of ATP-binding cassette sub-family B member 6 (Homo sapiens) (Q9NP58 whole entry, looked up): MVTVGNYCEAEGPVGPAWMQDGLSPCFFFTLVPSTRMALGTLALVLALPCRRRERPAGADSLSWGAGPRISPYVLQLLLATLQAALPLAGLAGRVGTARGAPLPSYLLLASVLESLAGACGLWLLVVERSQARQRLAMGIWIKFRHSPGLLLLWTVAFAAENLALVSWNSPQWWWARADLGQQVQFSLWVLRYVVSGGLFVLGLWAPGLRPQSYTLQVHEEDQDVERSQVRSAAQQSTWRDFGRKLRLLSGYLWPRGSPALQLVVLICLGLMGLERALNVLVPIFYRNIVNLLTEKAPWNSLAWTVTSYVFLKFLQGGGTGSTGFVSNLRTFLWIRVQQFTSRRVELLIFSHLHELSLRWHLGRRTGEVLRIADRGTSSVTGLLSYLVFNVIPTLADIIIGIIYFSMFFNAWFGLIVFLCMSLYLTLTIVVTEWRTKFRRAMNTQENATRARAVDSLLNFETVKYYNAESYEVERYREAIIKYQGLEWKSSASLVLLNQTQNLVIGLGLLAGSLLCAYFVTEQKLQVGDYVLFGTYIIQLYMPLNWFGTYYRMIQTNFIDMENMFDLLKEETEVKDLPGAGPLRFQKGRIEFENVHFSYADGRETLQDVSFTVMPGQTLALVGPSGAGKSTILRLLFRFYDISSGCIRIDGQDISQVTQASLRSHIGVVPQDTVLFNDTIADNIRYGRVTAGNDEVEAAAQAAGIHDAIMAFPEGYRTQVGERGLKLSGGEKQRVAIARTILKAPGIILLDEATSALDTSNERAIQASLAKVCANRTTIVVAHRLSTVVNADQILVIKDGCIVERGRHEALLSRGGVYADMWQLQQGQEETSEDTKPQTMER
Assay [11] in a line: promoters of myeloid differentiation in arrested cells, primary screen, cell-based, GFP/MAC1 double positive, flow cytometry, validation set (AID 588685).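 Note: compound exposure lasts four days before antibody staining and flow analysis; 0% = DMSO wells and 100% = 5 µM fulvestrant positive control.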 The note with it: ER-HoxA9 marrow cells, stronger effect = higher value, normalized: vehicle 0, fulvestrant 100.

The source made the active and inactive calls.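 Rule for the calls, unless noted: active = differentiation response of at least 50%, scaled between solvent and reference control, from cells with both markers; inactive = the rest.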

The term inhibition denotes the relative decrease from the control value, in per cent.

On to `COc1cc(OC)c(C2C(C#N)=C(N)OC3=C2C(=O)CC(C)(C)C3)cc1OC` (stereo unspecified), for which the double positive events in [1] was 59.9%. The vesicle binding response in assay [1] was 137% (inactive). Also, the inhibition was 5.61% (inactive) in assay [2], 5.17% (inactive) in assay [6] and 13% (inactive) in assay [10]. The superoxide response (% of plate) in assay [3] is 109% (inactive). Also, the aptamer binding inhibition in assay [4] is 2% (inactive). The figures for the response in assay [5] and in [7] were 10.6% (inactive) and -1.86% (inactive), respectively. Besides, the binding (% of control) in assay [8] is 102% (inactive). Also, the efflux inhibition (fraction of control) in assay [9] is -0.38 (inactive). Moreover, the differentiation response in assay [11] was -11.9% (inactive).

The compound `CC(C)(C)c1ccc(C(O)CCCN2CCC(C(O)(c3ccccc3)c3ccccc3)CC2)cc1` (stereo unspecified) showed a double positive events in [1] of 64.6%. For the same compound, in [1], the vesicle binding response was 199% (inactive). The inhibition in assay [2] was 38.9% (inactive); in assay [6], 2.19% (inactive); in assay [10] it was 10% (inactive). Besides, the superoxide response (% of plate) in assay [3] was 54.7% (active). Besides, the aptamer binding inhibition in assay [4] was -1% (inactive). For the same compound, the response in assay [5] was 74.7% (active); in assay [7], 16.5% (active). Further, the binding (% of control) in assay [8] is 112% (inactive). In addition, in [9], the efflux inhibition (fraction of control) is 0.59 (active). Besides, the differentiation response in assay [11] was 0.92% (inactive).

For `CC(C)OC(=O)CC1C(=O)NCCN1C(=S)NC(=O)c1ccccc1Cl` (stereo unspecified), in assay [1], the double positive events turned out to be 57.9%. The vesicle binding response in [1] is 115% (inactive). Further, the inhibition in [2] was -5.11% (inactive); in assay [6], 7.65% (inactive); in assay [10], -197% (inactive). Moreover, the superoxide response (% of plate) in [3] was 94.8% (inactive). The aptamer binding inhibition in assay [4] is 1% (inactive). In addition, the response is 11.7% (inactive) in assay [5] and -6.29% (inactive) in assay [7]. Also, the binding (% of control) in assay [8] was 111% (inactive). Further, the efflux inhibition (fraction of control) in assay [9] is 0 (inactive). Besides, the differentiation response in assay [11] was -10.4% (inactive).

In turn, `O=C(C1CCCCC1)N1CC(=O)N2CCc3ccccc3C2C1` (stereo unspecified) registered a double positive events in assay [1] of 61.4%. The vesicle binding response in assay [1] was 225% (inactive). The inhibition in [2] is -2.82% (inactive); in [6], -1.09% (inactive); in assay [10], 3% (inactive). Moreover, the superoxide response (% of plate) in assay [3] is 109% (inactive). Also, in assay [4], the aptamer binding inhibition is 1% (inactive). The response in assay [5] is -15.4% (inactive); in [7] it was -5.39% (inactive). Besides, in [8], the binding (% of control) was 101% (inactive). In assay [9], the efflux inhibition (fraction of control) is 0 (inactive). In addition, the differentiation response in assay [11] is 29.5% (inactive).

For the compound `COc1ccc(CCN2CCC(Nc3nc4ccccc4n3Cc3ccc(F)cc3)CC2)cc1`, the double positive events in assay [1] was found to be 44.8%. Also, the vesicle binding response in assay [1] is 112% (inactive). Moreover, the figures for the inhibition in assay [2], in [6] and in assay [10] were 16.3% (inactive), 1.18% (inactive) and -38% (inactive), respectively. Moreover, the superoxide response (% of plate) in [3] is 93.2% (inactive). Moreover, the aptamer binding inhibition in [4] was -15% (inactive). Moreover, the response in assay [5] was 34.8% (inactive); in [7], 4.6% (inactive). Also, in assay [8], the binding (% of control) was 138% (inactive). Also, the efflux inhibition (fraction of control) in assay [9] was 0.415 (inactive). Besides, in assay [11], the differentiation response was 10.1% (inactive).

`COCc1cc(=O)[nH]c(Nc2nc3ccccc3o2)n1` yielded a double positive events in [1] of 62.6%. Also, the vesicle binding response in assay [1] is 117% (inactive). Besides, the figures for the inhibition in [2], in [6] and in assay [10] were -7.93% (inactive), -0.3% (inactive) and 4% (inactive), respectively. The superoxide response (% of plate) in [3] is 86.3% (inactive). Besides, the aptamer binding inhibition in [4] was 3% (inactive). For the same compound, the response in assay [5] is -16.5% (inactive); in assay [7], 6.3% (inactive). Further, the binding (% of control) in assay [8] was 108% (inactive). The efflux inhibition (fraction of control) in assay [9] was 0 (inactive). Further, the differentiation response in assay [11] was 6.83% (inactive).

The compound `O=C(/C=C/c1ccco1)NCc1ccc2c(c1)OCO2` had a double positive events in assay [1] of 63%. Further, the vesicle binding response in [1] is 260% (inactive). Besides, the values for the inhibition in assay [2], in assay [6] and in assay [10] were -3.16% (inactive), -3% (inactive) and 8% (inactive), respectively. Also, the superoxide response (% of plate) in [3] was 101% (inactive). Moreover, the aptamer binding inhibition in assay [4] was 0% (inactive). Moreover, the response in assay [5] is -2.38% (inactive); in assay [7], 1.08% (inactive). Besides, in assay [8], the binding (% of control) was 94.7% (inactive). In addition, in assay [9], the efflux inhibition (fraction of control) was 0.19 (inactive). The differentiation response in [11] is -10.4% (inactive).

In assay [1], `COc1cc2c(cc1O)CCN(C(=O)c1ccco1)C2C` (stereo unspecified) came in with a double positive events of 59.4%. Moreover, the vesicle binding response in [1] is 242% (inactive). Also, the inhibition in assay [2] was 5.03% (inactive); in [6], 14.6% (inactive); in assay [10] it was 4% (inactive). In addition, the superoxide response (% of plate) in assay [3] is 98.4% (inactive). Moreover, the aptamer binding inhibition in assay [4] was -1% (inactive). Moreover, the values for the response in assay [5] and in assay [7] were 0.24% (inactive) and 0.13% (inactive), respectively. Further, the binding (% of control) in assay [8] was 97.4% (inactive). For the same compound, the efflux inhibition (fraction of control) in assay [9] is 0.22 (inactive). Moreover, the differentiation response in [11] was 8.8% (inactive).

Regarding `CCc1cccc(OC2OC(CO)C(O)C(O)C2NC(C)=O)c1` (stereo unspecified), in [1], the double positive events came out at 69.6%. In addition, the vesicle binding response in assay [1] was 308% (inactive). Further, the figures for the inhibition in assay [2], in assay [6] and in assay [10] were -5.38% (inactive), -1.83% (inactive) and 7% (inactive), respectively. Also, the superoxide response (% of plate) in assay [3] was 98.7% (inactive). Further, the aptamer binding inhibition in [4] was 1% (inactive). In addition, the response is -16.8% (inactive) in [5] and 4.31% (inactive) in assay [7]. Further, the binding (% of control) in assay [8] was 103% (inactive). Also, in assay [9], the efflux inhibition (fraction of control) is -0.13 (inactive). Moreover, in [11], the differentiation response was 0.92% (inactive).

`O=P(c1ccccc1)(c1ccccc1)c1nc(-c2ccc(Cl)cc2)oc1N1CCOCC1` showed a double positive events in assay [1] of 57.7%. Also, the vesicle binding response in [1] is 148% (inactive). For the same compound, the values for the inhibition in assay [2], in [6] and in assay [10] were 4.27% (inactive), 7.65% (inactive) and -3% (inactive), respectively. For the same compound, the superoxide response (% of plate) in [3] is 135% (inactive). Further, the aptamer binding inhibition in assay [4] was 2% (inactive). Moreover, the response was -13.6% (inactive) in assay [5] and 3.02% (inactive) in [7]. In addition, the binding (% of control) in assay [8] is 105% (inactive). Further, the efflux inhibition (fraction of control) in assay [9] is 0.435 (active). The differentiation response in [11] is -3.11% (inactive).

Take `Cn1cc(CN(CCO)Cc2cccs2)c(-c2cccc(Cl)c2)n1`: the double positive events in [1] worked out at 55.3%. The vesicle binding response in assay [1] was 159% (inactive). The inhibition in assay [2] was -1.79% (inactive); in [6] it was -0.41% (inactive); in assay [10] it was 5% (inactive). In [3], the superoxide response (% of plate) was 92.3% (inactive). Besides, the aptamer binding inhibition in assay [4] was 3% (inactive). Further, the response is 32.8% (inactive) in assay [5] and 1.36% (inactive) in assay [7]. Besides, the binding (% of control) in assay [8] is 99.3% (inactive). In addition, the efflux inhibition (fraction of control) in [9] was -0.06 (inactive). For the same compound, the differentiation response in assay [11] is -8.8% (inactive).

Consider `O=C(Nc1c(C(=O)O)[nH]c2ccccc12)NC1CCCCC1`, for which the double positive events in [1] came to 60.3%. Besides, the vesicle binding response in assay [1] was 190% (inactive). Moreover, the inhibition in assay [2] was -17.3% (inactive); in [6], 3.04% (inactive); in assay [10] it was -3% (inactive). Further, the superoxide response (% of plate) in assay [3] was 102% (inactive). For the same compound, in assay [4], the aptamer binding inhibition was 4% (inactive). Further, the figures for the response in assay [5] and in assay [7] were -18.9% (inactive) and 5.33% (inactive), respectively. Besides, the binding (% of control) in assay [8] is 101% (inactive). Besides, in assay [9], the efflux inhibition (fraction of control) was -0.13 (inactive). Besides, the differentiation response in assay [11] is -4% (inactive).

For `CC(=O)C1=C(NC(=O)c2ccc(C(F)(F)F)cc2)C[C@@H]2[C@H]1C2(C)C`, the double positive events in [1] was 60%. In assay [1], the vesicle binding response was 129% (inactive). The inhibition was -3.77% (inactive) in [2], 6.52% (inactive) in [6] and -1% (inactive) in [10]. The superoxide response (% of plate) in assay [3] is 99% (inactive). Further, in assay [4], the aptamer binding inhibition was 3% (inactive). Moreover, the response in [5] is 0.35% (inactive); in assay [7] it was -6.14% (inactive). For the same compound, the binding (% of control) in assay [8] was 101% (inactive). In addition, the efflux inhibition (fraction of control) in assay [9] was 0.28 (inactive). In [11], the differentiation response was -17.7% (inactive).
